The record followed here is PubChem BioAssay AID651582 (Sanford-Burnham Center for Chemical Genomics, 2012).

Hit rate of the full screen: of about 230,000 compounds, about 1,500 (0.65%) were called active. This is one part of a sample in which actives are shown more often than they occur.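 The calls were made as follows: active = pattern-corrected inhibition of lipid staining of at least 50% with the nuclear-stain viability signal not falling by more than 50%; inactive = the rest, inconclusive results apart.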

The test can be described thus: TAG lipid buildup reduction in H9c2 cells – cell-based, uHTS, fluorescence, primary screen (AID 651582).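 As to inhibition: 0% = DMSO wells and 100% = triacsin C control wells.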 Particulars: Nile Red lipid (TAG) fluorescence, at 12.5 µM, cells loaded with 200 µM oleic acid; DAPI nuclei signal change (viability), lower = more cytotoxic: measured here: DAPI nuclei count viability; inhibition: stronger effect = higher value.
For the compound `CCCCc1ccc(S(=O)(=O)NC(=O)C2(C)CCN2C(=O)c2c(C)noc2C)cc1` (stereo unspecified), the DAPI nuclei signal change (viability), lower = more cytotoxic turned out to be 2.79% and the inhibition was 0.354% (inactive).
Regarding `CN(C)CC(O)COc1ccc(C(C)(C)c2ccc(OCC(O)CN(C)C)cc2)cc1` (stereo unspecified), the DAPI nuclei signal change (viability), lower = more cytotoxic was 20% and the inhibition is 50.5% (active).
The corresponding values for `Cn1cncc1C#Cc1c(-c2ccsc2)sc2ccccc12` are 7.19% and -0.161% (inactive).
Taken in the same sequence, the figures for `Cc1cc(NC(=O)CSc2ncc(C(F)(F)F)cc2Cl)no1` were -5.5% and 0.466% (inactive).
The corresponding values for `Cc1cccc(NC(=O)c2nnn(-c3cccc(C(F)(F)F)c3)c2N)c1` are -5.82% and 3.82% (inactive).
As to `COC(C[C@H](O)CC(=O)COCc1ccccc1)OC`, the DAPI nuclei signal change (viability), lower = more cytotoxic is -39.1% and the inhibition was 53.8% (active).
For the compound `O=C(CSc1c2c(nc3ccc(Cl)cc13)CCCC2)NCc1ccco1`, the DAPI nuclei signal change (viability), lower = more cytotoxic was 13.7% and the inhibition was 2.61% (inactive).
For `Cc1nc2ccc(C(=O)O)cc2[nH]1`, the DAPI nuclei signal change (viability), lower = more cytotoxic is 7.29% and the inhibition was -10.7% (inactive).
Take `Nc1ccccc1Sc1ccc(C(F)(F)F)cc1[N+](=O)[O-]`: the DAPI nuclei signal change (viability), lower = more cytotoxic worked out at 8.68% and the inhibition was -15.4% (inactive).
With `Cc1ccsc1/C=N/Nc1ccc(Cl)nn1`, the DAPI nuclei signal change (viability), lower = more cytotoxic was -14% and the inhibition was 5.97% (inactive).
Taken in the same sequence, the figures for `COc1ccccc1-n1c(=S)[nH]c2c(sc(=S)n2-c2ccc(C)cc2C)c1=O` were -48.2% and 65.4% (active).
Turning to `Cc1cc(N/N=C\c2ccc(Br)cc2)nc(-n2nc(C)cc2C)n1`, the DAPI nuclei signal change (viability), lower = more cytotoxic was -21.7% and the inhibition is 59% (active).
The corresponding values for `COc1ccccc1-c1nn(Cc2ccccc2)cc1C(=O)N1CCN(c2ncccn2)CC1` are -19.5% and 12.4% (inactive).
Taken in the same sequence, the figures for `CC(=O)c1sc(NC(=O)c2ccc(C)cc2)nc1C` were -3.26% and -5.37% (inactive).
On to `COc1ccc(-c2cc(NC=O)c3ncc(-c4cccc(C(=O)N(C)C)c4)n3c2)c(OC)c1`, for which the DAPI nuclei signal change (viability), lower = more cytotoxic is -42.3% and the inhibition was 46% (inactive).
Taken in the same sequence, the figures for `CC1=C(C(=O)Nc2cccc(C(=O)NCC(C)c3ccccc3)c2)SCCO1` (stereo unspecified) were -4.49% and 4.45% (inactive).
As for `COc1ccccc1C1C2=C(COC2=O)Nc2cc3c(cc21)OCO3` (stereo unspecified), the DAPI nuclei signal change (viability), lower = more cytotoxic was -19.2% and the inhibition was 58.6% (active).
For the compound `Cc1[nH]c2ccccc2c1C(=O)C(=O)NCc1nnnn1-c1cccc(F)c1`, the DAPI nuclei signal change (viability), lower = more cytotoxic amounted to 9.45% and the inhibition is -12.5% (inactive).
As for `CC(=O)c1cccc(-c2ccc(CN3C(CC(C)C)C(=O)N(Cc4cn(CC5CCCCC5)nn4)CCS3(=O)=O)cc2)c1` (stereo unspecified), the DAPI nuclei signal change (viability), lower = more cytotoxic was -20.7% and the inhibition was 52.2% (active).
The corresponding values for `COc1ccc(-c2csc(-c3cccs3)n2)cc1OC` are -4.83% and -5.04% (inactive).
Taken in the same sequence, the figures for `CN1OC[C@@H]2CN[C@H](c3ccc(-c4ccccc4)cc3)C[C@@H]21` were -19.9% and 37.5% (inactive).
With `Cc1c(C(=O)NNC(=O)c2ccncc2)oc2ccccc12`, the DAPI nuclei signal change (viability), lower = more cytotoxic amounted to -11% and the inhibition was 8.91% (inactive).
Turning to `CCOCCC(=O)Nc1ccc2c(c1)c(=O)n(C)n2-c1ccc2ccccc2c1`, the DAPI nuclei signal change (viability), lower = more cytotoxic was -27.1% and the inhibition is 52.9% (active).
The corresponding values for `CN1CCn2cnc(C(=O)NCC(=O)OC(C)(C)C)c2C1=O` are -1.68% and -2.56% (inactive).
On to `CC(C)C[C@H](CO)Nc1nc(N(C)c2cccc(Cl)c2)c2ncn(C(C)C)c2n1`, for which the DAPI nuclei signal change (viability), lower = more cytotoxic turned out to be -1.92% and the inhibition is -3.43% (inactive).
Taken in the same sequence, the figures for `Clc1ccc(N/N=C/c2cccs2)nn1` were 3.1% and -6.69% (inactive).
For `Cc1ccc2nc(C)cc(N/N=C/c3ccc(F)cc3)c2c1`, the DAPI nuclei signal change (viability), lower = more cytotoxic came to 4.22% and the inhibition was 4.13% (inactive).
Take `CCCn1nnc2sc3c(c2c1=O)CCC(C)C3` (stereo unspecified): the DAPI nuclei signal change (viability), lower = more cytotoxic was determined as 3.37% and the inhibition is 0.861% (inactive).
Taken in the same sequence, the figures for `CC(C)CCOc1ccc(C(=O)Nc2cc(S(=O)(=O)N3CCOCC3)ccc2N2CCOCC2)cc1` were -52.3% and 65.1% (inactive).
Taken in the same sequence, the figures for `CCCCc1ccc(NS(=O)(=O)c2cccc(C(=O)N3CCCN(C)CC3)c2)cc1` were 4.43% and -11.5% (inactive).
Taken in the same sequence, the figures for `COc1cc(Cl)c(C)cc1NC(=O)CSc1nnc(CN2CCCC2)o1` were 4.62% and 1.12% (inactive).
Take `CN1CCN(c2ccc(NC(=O)COc3ccc(Cl)cc3Cl)cc2)CC1`: the DAPI nuclei signal change (viability), lower = more cytotoxic is 3.32% and the inhibition is -1.69% (inactive).
For the compound `COc1ccc(CC(=O)Nc2ccc(-c3nnc(-c4ccc(C)cc4)o3)cc2)cc1`, the DAPI nuclei signal change (viability), lower = more cytotoxic is 2.81% and the inhibition was 59.2% (active).
As to `CCS(=O)(=O)c1cc([N+](=O)[O-])c(Sc2ccccc2N)s1`, the DAPI nuclei signal change (viability), lower = more cytotoxic was -4.87% and the inhibition is 14.6% (inactive).
The corresponding values for `O=C(C[C@H]1C[C@H](C(=O)N2CCOCC2)[C@@]2(CCC3CCCC3)c3[nH]c4ccc(Cl)cc4c3CCN2C1=O)NCc1ccco1` are 8.62% and 28.1% (inactive).
Take `COc1cccc(-n2c(=S)sc3c(=O)n(-c4ccccc4OC)c(SCC4OCCO4)nc32)c1`: the DAPI nuclei signal change (viability), lower = more cytotoxic came to -13.5% and the inhibition was 20.8% (inactive).
Regarding `Cc1ccc(N(Cc2ccccc2O)C(=O)c2ccccc2F)cc1`, the DAPI nuclei signal change (viability), lower = more cytotoxic is 2.35% and the inhibition is -3.73% (inactive).
On to `O=C(NCCN1CCOCC1)c1cc(-c2cccs2)nc2ccccc12`, for which the DAPI nuclei signal change (viability), lower = more cytotoxic was 34.9% and the inhibition was 13.5% (inactive).
The corresponding values for `Cc1nc2ccccn2c(=O)c1NC(=O)c1ccc(Br)o1` are 4.97% and 4.01% (inactive).
Regarding `CC(=O)c1cccc(-c2cnc3c(NC=O)cc(-c4ccc(N(C)C)cc4)cn23)c1`, the DAPI nuclei signal change (viability), lower = more cytotoxic is -34.1% and the inhibition is 25.5% (inactive).
Turning to `CCCC[C@H]1COCCS(=O)(=O)N1Cc1cccc(Cl)c1`, the DAPI nuclei signal change (viability), lower = more cytotoxic is -5.51% and the inhibition was 5.89% (inactive).
Turning to `CCc1nc2c(OCC(=O)C(C)(C)C)cccn2c1N(C)C(=O)c1ccccc1F`, the DAPI nuclei signal change (viability), lower = more cytotoxic was -14.1% and the inhibition is 14.9% (inactive).
Taken in the same sequence, the figures for `CC1CN(Cc2ccco2)C(=S)N(c2ccccc2)C1=O` (stereo unspecified) were -1.49% and -14.4% (inactive).
Regarding `O=c1cc(N2CCN(Cc3ccccc3)CC2)c(-c2ccccc2)n[nH]1`, the DAPI nuclei signal change (viability), lower = more cytotoxic was determined as -7.21% and the inhibition is 20.7% (inactive).
Taken in the same sequence, the figures for `Oc1cccc2cc(-c3ccncc3)cnc12` were -33.8% and 56.3% (active).
Taken in the same sequence, the figures for `N#Cc1ccc(Oc2ccc(C(F)(F)F)cc2NC(=O)c2ccc(F)cc2)cc1` were 4.06% and -7.23% (inactive).
Taken in the same sequence, the figures for `Cc1cccc(N2CCN(c3ccc(NC(=O)/C=C\C(=O)O)cc3)CC2)c1` were 1.52% and 7.15% (inactive).
Regarding `COc1cc(C(=O)NCC(c2ccco2)N2CCCC2)ccc1OCc1ccccc1` (stereo unspecified), the DAPI nuclei signal change (viability), lower = more cytotoxic was 9.22% and the inhibition is 5.54% (inactive).

Usually inhibition stands for the drop in the measured response relative to a control, in per cent.
